DT40 TDP1 CPT: DT40-hTDP1 cell growth loss with CPT; chicken DT40 Tdp1-/-;hTDP1 cells + 20 nM CPT, ATP luminescence, 48 h; Potency, µM (series often up to 46.2 µM), inactives show at the highest dose activity change, negative = growth inhibition, actives largely listed as inhibitors; 12% of 420,000 active; AID 686979; further: on the % scale 0 is the no-effect control and ±100 the full control effect; nearly all actives have a fitted effect of over 55% in size
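Chicken DT40 Tdp1-/- cells stably complemented with human TDP1 were seeded at 400 cells/well in medium containing 20 nM camptothecin, exposed to pin-transferred compounds, and grown at 37 °C for at least 48 hr. Viability was read as ATP luminescence.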
TDP1 inh: TDP1 (human) enzyme inhibition | recombinant TDP1, AlphaScreen DNA substrate cleavage | 0.28% of 350,000 active | Potency, µM (doses to about 130 µM), for the others: at the top dose activity change, negative = inhibition, usual class: inhibitors; further: on the % scale 0 is the no-effect control and ±100 the full control effect; nearly all actives have a fitted effect of over 40% in size
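Enzyme-compound mixtures sat 15 min at room temperature, followed by a 5 min reaction with 15 nM final substrate and 10 min with AlphaScreen beads. Recombinant human Tdp1 was used at 1 nM final.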
TDP1 cell noCPT: qHTS for Inhibitors of human tyrosyl-DNA phosphodiesterase 1 (TDP1): qHTS in cells in absence of CPT | Potency, µM (top dose mostly 46.2 µM), for the others: at the highest dose activity change, negative = growth inhibition, actives largely listed as inhibitors | DT40 Tdp1-/- hTDP1 cells, no CPT, ATP luminescence, 48 h | 15% of 420,000 active; further: on the % scale 0 is the no-effect control and ±100 the full control effect; nearly all actives have a fitted effect of over 55% in size
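Stably hTDP1-transfected Tdp1-null chicken DT40 cells were treated with library compounds minus camptothecin and grown for at least 48 hr at 37 °C, after which cellular ATP was quantified by luminescence.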
ClpP mod: qHTS Assay for Activators of ClpP; ATP-dependent Clp protease proteolytic subunit (Bacillus subtilis (strain 168)), P80244; purified B. subtilis ClpP, FRET peptide cleavage, 20 min; Potency, µM (series often up to 57.5 µM), without a hit: at the top dose activity change, negative = active; 1.9% of 340,000 active; AID 651965, 2013; active means well fitted falling curve with a large enough effect; inconclusive means small, poorly fitted or top-dose-only effect; inactive means no such curve, though single readings can be large or run the other way; further: the source files actives as falling curves though it sought activators and does not explain the sign; nearly all actives have a fitted effect of over 65% in size
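Buffer: 100 mM Tris/HCl pH8, 100 mM KCl, 0.05% low protease BSA, 2.5% glycerol, 0.01% Tween-20. ClpP 10 microg/mL final; 20 min RT; delta FRET normalized to ADEP and DMSO controls.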
An asterisk follows results filed as active; u = inconclusive; x = no result shown; [ ] = another dose, or the depositor's remark. A selection: hits, their analogues and other compounds. The true share with any hit is near 17%. Unless noted, the call rests on the fitted dose curve; in most records, active means well fitted curve in the direction sought with a large enough effect; inconclusive means small, poorly fitted or top-dose-only effect, or another doubt; inactive means no such curve, though single readings can be large; an effect the other way counts as inactive or inconclusive. Potency means the concentration at half of the fitted maximal effect.

SMILES	DT40 TDP1 CPT	TDP1 inh	TDP1 cell noCPT	ClpP mod
COc1ccc(N2CC(NC(=O)/C=C\c3ccccc3)CC2=O)cc1 (stereo not drawn)	-2%	0%	-10%	-1%
C=CCn1c(SCC(=O)Nc2ccc(N3CCOCC3)cc2)nc2ccccc2c1=O	-16%	3%	-5%	-2%
CCCCSc1nnc(-c2ccc(C)cc2)c2ccccc12	21µM*	-2%	18µM*	u
CCC(C(=O)Nc1cc(C(F)(F)F)ccc1Cl)n1nc(C)c2sc3ccccc3c2c1=O (stereo not drawn)	23µM*	6%	16µM*	0%
COc1ccc(COCC(O)CN2CCC(CN3C(=O)c4cccc5cccc(c45)C3=O)CC2)cc1OC (stereo not drawn)	u	0%	21µM*	u
COc1ccc(S(=O)(=O)NC2CC(C)(C)NC(C)(C)C2)cc1C(C)C	u	1%	u	x
Clc1ccc2nc(-c3ccccc3)[nH]c2c1	30µM*	5%	27µM*	x
CCOc1cc(C(=O)Nc2cc3c(cc2N2CCCC2)n(C)c(=O)n3C)cc(OCC)c1OCC	-7%	5%	12%	-13%
COC(=O)c1ccccc1-c1cc(C)cc2c1OC(CNC(=O)c1occc1C)C2 (stereo not drawn)	16µM*	x	12µM*	x
Cc1cc(C)c2[nH]c(O)c(N=NC(=S)NCC3CCCO3)c2c1 (stereo not drawn)	6.5µM*	7%	6.5µM*	1%
Cc1cc(C)nc(SCc2nnc(SCC(=O)Nc3nc(-c4ccccc4)cs3)n2-c2ccccc2)n1	u	7%	18µM*	0%
COc1ccc(NC(=O)c2cc3ccccc3cc2OC)cc1	29µM*	x	u	0%
Cc1ccc(S(=O)(=O)Nc2cc3c4c(c2)CCN4C(=O)CC3)cc1	-7%	x	u	-2%
Cc1ccc2nc(Cl)c(C3CC(c4ccco4)=NN3C(=O)CCCC(=O)O)cc2c1 (stereo not drawn)	-9%	x	-20%	x
CS(=O)(=O)Nc1cccc(-c2ccc3ncnc(NC4CCNCC4)c3c2)c1	-1%	x	-5%	x
COc1cccc(C2CC(c3cccs3)=NN2C(=O)CSc2nc3c(cnn3-c3ccc(F)cc3)c(=O)[nH]2)c1OC (stereo not drawn)	23µM*	3%	23µM*	4%
Cc1ccc(S(=O)(=O)N2CCN(C(=O)COC(=O)/C=C/c3cccc([N+](=O)[O-])c3)CC2)c(C)c1	9.2µM*	x	16µM*	-2%
OC(CNCc1ccccc1)(c1ccccc1)c1ccccc1	-24%	x	u	-2%
COc1ccc(NC(=O)c2sc3nc(C)nc(N4CCN(c5ccccn5)CC4)c3c2C)cc1Cl	u	x	21µM*	u
Cn1c(C(=O)NCc2ccccc2F)cc2cc(S(=O)(=O)N3CCCCC3)ccc21	u	3%	u	-3%
COc1ccc2oc(C(=O)OCC(=O)NC3CC3)c(C)c2c1	-12%	3%	4%	3%
CCc1nc2c(OCC(=O)C(C)(C)C)cccn2c1N(C)C(=O)CC(C)C	u	x	-26%	-3%
O=[N+]([O-])c1ccc(/C=N/N=C/c2ccc([N+](=O)[O-])o2)o1	0.29µM*	x	0.73µM*	-2%
CC1(C(=O)Nc2cccc3cccnc23)CCN1Cc1ccccc1OC(F)F (stereo not drawn)	u	x	15µM*	u
Cc1ccc(NC(=O)NNC(=O)c2snnc2C)cc1	-2%	4%	7%	1%
SMILES	DT40 TDP1 CPT	TDP1 inh	TDP1 cell noCPT	ClpP mod
CC(CNC(=O)Cc1ccc(NC(=O)N2CCSc3ncccc32)cc1)c1ccccc1 (stereo not drawn)	u	3%	u	u
O=C(NCC1COc2ccccc2O1)c1ccc(NC(=O)C(c2ccccc2)c2ccccc2)cc1 (stereo not drawn)	18µM*	0%	9.2µM*	u
NC1=NC[C@H](Cc2ccccc2)N1CCCCC1CCCCC1	5.2µM*	4%	5.2µM*	4%
CCOC(=O)Cc1csc(NC(=O)Cn2cnc3c2c(=O)n(C)c(=O)n3C)n1	16µM*	-8%	-80%	x
CCOC(=O)/C(C#N)=N/Nc1ccccc1C#N	8.2µM*	x	21µM*	-1%
COc1cccc(C(=O)Nc2ccc3nc(SCCOc4ccccc4)sc3c2)c1	u	3%	u	4%

Assay outcomes deposited in PubChem by National Center for Advancing Translational Sciences (NCATS).
